# From PubChem BioAssay (Tox21)
# Records with an inconclusive call do not appear. Entries that show only a call come without a potency. The source made the active and inactive calls. Calls come from the whole dose curve; as a rule, active = well fitted cell-killing curve with a large enough effect in the repeat runs; inconclusive = weak or mixed curves; inactive = flat fitted curve, though single readings scatter.
# Assay: qHTS RealTime-Glo MT Cell Viability Assay in HepG2 cells - 8 hour (AID 1224873); note: nearly all actives have a fitted effect of over 55% in size
# Conditions: RealTime-Glo luminescence; series mostly up to 76.8 µM
# Text: National Center for Advancing Translational Sciences [NCATS]
# NIH Chemical Genomics Center [NCGC]
# U.S. Environmental Protection Agency [EPA]
# National Institutes of Environmental Health Sciences [NIEHS]
# National Toxicology Program [NTP]
# U.S. Food and Drug Administration [FDA]
# Measure of cell viability is critical in the cell-base assay. Analysis of cell viability is necessary for the characterization of cell responses to cytotoxic drugs and environmental stress. A RealTime-Glo MT Cell Viability Assay to monitor cell viability in real time of continues cell culture during 40 hours of compound treatment was used to screen Tox21 10K library compounds in HepG2 cells. The RealTime-Glo MT Cell Viability Assay is a nonlytic, homogeneous, bioluminescent method to measure cell viability in real time using a simple, plate-based method. The assay involves adding NanoLuc luciferase and a cell-permeant prosubstrate to cells in culture. Viable cells reduce the proprietary prosubstrate to generate a substrate for NanoLuc luciferase. This substrate diffuses from cells into the surrounding culture medium, where it is rapidly used by the NanoLuc Enzyme to produce a luminescent signal. The signal correlates with the number of viable cells, making the assay well suited for cytotoxicity studies.
# Tox21 Assay Protocol Summary:
# The mixture of HepG2 cell suspension and reagents were dispensed at 600cells/6 ul/well in 1536-well tissue culture treated black solid bottom plates using a Multidrop dispenser. After the assay plates were incubated at a 37 C/5% CO2 incubator for 5 hours, 23 nL of compounds dissolved in DMSO, positive and negative controls was transferred to the assay plate by a pintool work station. The plates were incubated at 37 C for 40 hours. The luminescence intensity were measured at 0h, 8h, 16h, 24h, 32h and 40h time points using ViewLux plate reader during compound treatment.
row,SMILES,Potency
1,OCc1ccccc1,inactive
2,CCCCCCCCCCN,inactive
3,C=Cc1ccc(C)cc1,inactive
4,CCCCCCCCCCCCCCCC(=O)OC(C)C,inactive
5,C[Si]1(C)O[Si](C)(C)O[Si](C)(C)O[Si](C)(C)O1,inactive
6,C=CCc1ccc(OC)c(OC)c1,inactive
7,O=C1CCCC1,inactive
8,CC(=O)OCc1ccco1,inactive
9,CCNC(=S)NCC,inactive
10,COC(=O)c1cccnc1,inactive
11,CCCCCCCC=O,inactive
12,COc1cc(OC)c(C(=O)CCCN2CCCC2)c(OC)c1,inactive
13,CC(C)(C#N)c1cc(Cn2cncn2)cc(C(C)(C)C#N)c1,inactive
14,CCCCCCCCCCCCCCCCO,inactive
15,COc1ccccc1OCC(O)CO (stereo not given),inactive
16,N#Cc1ccccc1,inactive
17,COc1ccc(CCC(C)=O)cc1,inactive
18,CC(CCl)OP(=O)(OC(C)CCl)OC(C)CCl (stereo not given),inactive
19,CCCCCCC=O,inactive
20,CC(=O)Oc1ccc(C)cc1,inactive

row,SMILES,Potency
1,CN(C)CCOC(=O)COc1ccc(Cl)cc1,inactive
2,CC(O)CC(C)(C)O (stereo not given),inactive
3,Nc1nc(N)nc(-c2ccccc2)n1,inactive
4,OCc1cccc(Oc2ccccc2)c1,inactive
5,O=C(O)CCCCCCCCC(=O)O,inactive
6,CC(=O)OCCOC(C)=O,inactive
7,C=C(C)CNCC,inactive
8,CCOC(=O)n1ccn(C)c1=S,inactive
9,COc1ccc(C)cc1N,inactive
10,O=S(=O)(O)c1ccccc1,inactive
11,CCCCCCO,inactive
12,CCCCOC(=O)c1ccc(N)cc1,inactive
13,C=CC(C)CCCC(C)(C)O (stereo not given),inactive
14,O=C(OCC1CCC2OC2C1)C1CCC2OC2C1 (stereo not given),inactive
15,CC1(C)CC(N)CC(C)(CN)C1 (stereo not given),inactive
16,CSc1ccc(Cl)cc1,inactive
17,N[C@H](Cc1c[nH]c2ccccc12)C(=O)O,inactive
18,CC(C)(Oc1ccc(CCNC(=O)c2ccc(Cl)cc2)cc1)C(=O)O,inactive
19,Cc1ccc([N+](=O)[O-])cc1S(=O)(=O)O,inactive
20,CC1(C)OC[C@@H]2O[C@@]3(C(=O)O)OC(C)(C)O[C@H]3[C@@H]2O1,inactive
